Source: PubChem BioAssay AID593 (National Center for Advancing Translational Sciences (NCATS), 2007)
Among all 59,000 compounds or so, about 540 (0.92%) were called active. About 33% were inconclusive and are not listed. No stated cut-off is given here; in the data, active means max fluorescein-equivalent concentration above about 10 nM; inconclusive means between about 1.1 nM and that limit; inactive means weaker than that. The sample as a whole holds a higher share of actives than the screen did.

experiment: qHTS Assay for Spectroscopic Profiling in Fluorescein Spectral Region; conditions: Compound autofluorescence, 480/540 nm; max fluorescein-equivalent concentration: stronger effect = higher value; outcome: fluorescein-equivalent
Text: NIH Molecular Libraries Screening Centers Network [MLSCN]
NIH Chemical Genomics Center [NCGC]
Occasionally, the artifactual effect may originate from the compound's own spectral or other biophysical properties which generally tend to track its assay concentration. Pre-screening/profiling the library with respect to the compounds' spectral properties should help one exclude false positives early on. While the most informative fluorescent profiling data set is obtained by performing a full excitation and emission scan of each well by using a monochromator-based plate reader, such an approach is practical only on a very limited scale as scanning each well requires long time. An alternative approach, applied here, is to perform plate reader scans using selected excitation and emission wavelength pairs to generate a multidimensional relational database that correlates compound concentration and the respective relative fluorescence intensity at a given wavelength set. A standard curve of fluorescein present on each plate as six-point concentration series, was used to compute a normalized fluorescence response, termed dye-equivalent concentration, for each compound at each concentration.
NCGC Assay Protocol Summary:
100 mM Tris buffer, pH 8.0
The wells in columns 1 through 4 of a Kalypsys polypropylene 1536-well compound plate were filled with standard solutions of fluorophore corresponding to the spectral region of interest. Solutions of Fluorescein were placed in the following wells: Q1, R1: 3 mM, Q2, R2: 300 uM, Q3, R3: 30 uM, Q4, R4: zero (DMSO), S1, T1: 3 uM, S2, T2: 900 nM, S3, T3: 300 nM, S4, T4: zero (DMSO).
Six uL of buffer were dispensed to 1536-well Greiner black plates. Compounds and dye standards (23 nL) were transferred via Kalypsys PinTool. The plates were incubated for 15 min at room temperature, and then read on ViewLux (Perkin-Elmer) High-throughput CCD imager using 480 nm and 540 nm excitation and emission filter set.
Keywords: NIH Roadmap, MLSCN, MLI, MLSMR, qHTS, NCGC, Fluorescein, Fluorescent Profiling.

Max fluorescein-equivalent concentration, active:
CC[N+](C)(CC)CCC[n+]1c(-c2ccccc2)c2cc(N)ccc2c2ccc(N)cc21 18 nM, O=C(O)CS(=O)c1ccc2c3c(cccc13)C(=O)c1ccccc1-2 (centres undefined) 14 nM, CCOc1ccc2nc(N3CCCN(C(=O)Nc4ccccc4C)CC3)c(C#N)cc2c1 29 nM, CCn1c(=N)c(S(=O)(=O)c2ccc(F)cc2)cc2c(=O)n3ccccc3nc21 29 nM, CCOC(=O)N1CC=C2C(C#N)=C(N)C(C#N)(C#N)[C@H](c3cccs3)[C@H]2C1 12 nM, Nc1ccc2c3c(cccc13)C(=O)NC2=O 2000 nM, CCN(CC)c1ccc2oc(=O)c(C)nc2c1 140 nM

Max fluorescein-equivalent concentration, inactive:
C=C(C)Cn1c(SCC(=O)NCc2ccco2)nc2sc3c(c2c1=O)CCC3, CCCn1c(SCC(=O)Nc2cccc(C(=O)OCC)c2)nnc1-c1ccoc1C, Cc1cc(C(F)(F)F)nn1CC(=O)N1CCCC1, CC(C)c1nc2oc3c(N4CCN(C)CC4)ncnc3c2c2c1CCC2, Cc1cc(C)cc(NC(=O)C2CCN(c3nc(C)cc(C)n3)CC2)c1, COc1ccc2nc(NC3=NCN(CC4CCCO4)CN3)nc(C)c2c1 (centres undefined), C=CCn1c(C)cc(C(=O)CN2C(=O)c3ccccc3C2=O)c1C, NC(=O)C1CCN(C(=O)c2ccc(C(F)(F)F)cc2)CC1, CCCn1c(SCC(=O)c2ccc3c(c2)OCCO3)nnc1C(C)C, CC(C)CC(=O)N=C1SC2CS(=O)(=O)CC2N1CCc1ccccc1 (centres undefined), FC(F)(F)c1ccccc1-c1cc(NCc2ccccc2)ncn1, O=S(=O)(c1cccs1)N1CCN(Cc2ccccc2)CC1, COC(=O)c1ccc2c(=O)n(CC3CCCO3)c(=S)[nH]c2c1 (centres undefined), O=c1[nH]c(-c2ccccc2)c(-c2ccccc2)[nH]1, Cc1ccc2nc(NCCCNC(=O)c3cnccn3)c(C#N)cc2c1, CC1(C)Cc2cccc(OCC(=O)Nc3nccs3)c2O1, CC(C)CNC(=O)C1CCCN(S(=O)(=O)c2ccc(-n3cnnn3)cc2)C1 (centres undefined), COc1cccc(NC(=O)CN(C)S(=O)(=O)c2ccc(C)cc2)c1, CC(C)NC(=O)N1CC[C@@]2(CCCN(C(=O)c3ccco3)C2)C1, O=C(N1CCOCC1)N1CCOCC1, COc1cccc(Cn2c(=O)c(C)nc3cnc(Oc4ccccc4)nc32)c1, COc1cccc(-c2nc(Nc3ccncc3)c3ccccc3n2)c1, CCOc1ccc(NS(=O)(=O)c2ccc(OCC(=O)NCCCOC)cc2)cc1, Oc1c(Br)cc(CN(Cc2cc(Br)c(O)c(Br)c2)C2CCCCC2)cc1Br, Nc1nc2c(ncn2[C@H]2CC[C@@H](CO)O2)c(=O)n1C(=O)c1ccccc1, CC(=O)c1cc(C#N)c(SCC(=O)C(C)(C)C)nc1C, COc1cc(NS(=O)(=O)c2ccc(NC(C)=O)cc2)cc(OC)c1, COCCn1c(=O)c(C)nc2cnc(N(C)C)nc21, O=C(Nc1ccccc1F)C1C2C=CC3(O2)C1C(=O)N(c1cccnc1)C3C(=O)NC1CCCCC1 (centres undefined), COc1ccc2oc(=O)c(C(=O)N3CCCc4ccccc43)cc2c1, Cc1cccc2cc(C#N)c(N3CCCC3)nc12, Cn1c(SCC(=O)c2cccs2)nnc1-c1ccco1, CN1CCN(c2ccc(NC(=O)COc3ccc(Cl)cc3Cl)cc2)CC1, COCCn1c(=O)c(CCc2ccccc2)nc2cnc(N3CCNCC3)nc21, O=c1[nH]nc(Cc2ccccn2)c2ccccc12, CCCCCCn1c(CN2CCCC(C)C2)nc2c1c(=O)n(C)c(=O)n2C (centres undefined), COC(=O)c1c(NC(=O)CSc2nc3c(c(=O)n(C)c(=O)n3C)n2C(C)C)sc(C)c1C, Cc1ccc(C(=O)NCC(=O)O)cc1S(=O)(=O)N1CCCCC1, CCCCC(=O)Nc1ccc(C(=O)NCCCn2ccnc2)cc1, COCCNC(=O)C(C#N)c1nc2ccccc2nc1N1CCN(Cc2ccc3c(c2)OCO3)CC1 (centres undefined), CN(C)CCSS(=O)(=O)O, O=S(=O)(Nc1ccc2nc(-c3ccco3)[nH]c2c1)c1ccccc1, CCn1c(COc2ccc(OC)cc2)nnc1SCC(=O)Nc1cc(OC)ccc1OC, C[C@]1(O)CC[C@H]2[C@H]3CC=C4N5CCN=C5CC[C@@]4(C)[C@H]3CC[C@@]21C, O=C(Nc1ccc(S(=O)(=O)N2CCCCC2)cc1)c1cnccn1, CCOCCCNS(=O)(=O)Cc1ccccc1, Cc1ccc2nc(CC(=O)c3ccc4ccccc4c3)c(=O)[nH]c2c1, CCOC(=O)c1sc(NC(=O)c2cc(S(=O)(=O)N3CCOCC3)ccc2C)nc1C, CCc1ccc(CCC(=O)Nc2ccc(S(N)(=O)=O)cc2)o1, CSCCC(Nc1nc2ccccc2s1)C(=O)O (centres undefined), COc1ccc(OCC(=O)OCC(=O)Nc2ccc(S(=O)(=O)N3CCCCC3)cc2)cc1, COc1ccc(-c2nc3cnc(Oc4ccccc4)nc3n(Cc3cccs3)c2=O)cc1, CCn1c(=N)c(C(=O)NCCCOC)cc2c(=O)n3cccc(C)c3nc21, CC1(C)C(=O)C2(CCCCC2)C(=O)OC1c1cccs1 (centres undefined), CCN1CCN(C(=O)CN(C)S(=O)(=O)c2ccc(OC)cc2)CC1, COc1ccc(C(=O)N/N=C2/C(=O)c3c(C)cc(C)cc3CC2(C)C)cc1, O=c1c(-c2ccc(F)cc2)nc2cnc(N3CCNCC3)nc2n1Cc1cccs1, CC(C)CSC[C@@H]1O[C@H](n2cnc3c(N)nccc32)[C@H](O)[C@@H]1O, CCOC(=O)C1C(=O)NC(N2CCN(c3ccccc3)CC2)=NC1c1ccco1 (centres undefined), CS(=O)(=O)N1CCC2(CCN(c3ccncc3)CC2)CC1, Fc1ccccc1CCNc1nnnn1-c1ccccc1, COc1ccc(-c2ccc(-c3noc(-c4ccncc4)n3)c(OC)n2)cc1, Oc1ccc2ccccc2c1C=NCc1c(O)ccc2ccccc12, COc1ccccc1NC(=O)CSc1nc2sc(C)c(C)c2c(=O)n1Cc1ccco1, CCN(CC(=O)NCc1cccs1)c1nnnn1-c1ccccc1, COc1cc(OC)cc(C(=O)Nc2ccc(-c3nc4ccccc4o3)c(O)c2)c1, CC(=O)c1cc2c(cc1N)OCO2, O=c1c(-c2cccs2)nc2cnc(Oc3ccccc3)nc2n1-c1ccccc1, Cc1ccc(C(=O)CSc2nc3ccccc3c(=O)n2N)o1, Cc1ccc2c(c1)C(O)(CC(=O)c1cccnc1)C(=O)N2 (centres undefined), CCOC(=O)c1cc2ccccc2nc1C, O=C(c1ccco1)N1CCC2(CC1)CN(c1ncccn1)C2, CCOC(=O)c1cc2n(c1C)-c1ccccc1C2=O, CC(C)NC(=O)N1CC[C@@]2(CCCN(C(=O)c3cccn3C)C2)C1, CCN(CC)S(=O)(=O)c1ccc2nc(CSc3nnnn3-c3ccc(O)cc3)[nH]c2c1, CC(=O)NS(=O)(=O)c1ccccc1, CCON=C1C(C)(C)C(C)(C)C(C)(C)C1(C)C, CCNc1ncc2nc(CCc3ccccc3)c(=O)n(-c3ccc(OC)cc3)c2n1, C/C=C1\C(=O)C[C@@H]2[C@@H]3CCC4=CC(=O)CC[C@@]4(C)[C@H]3CC[C@@]12C, COc1ccccc1CNc1nc(-c2c(C)noc2C)nc2ccccc12, Cc1ccccc1C(=O)Nc1cccc(-c2nnc(SCC(=O)O)n2C)c1, CCc1ccc2oc(-c3ccc(N)cc3)nc2c1, CN1C(=O)C[C@H](c2ccccc2)C1=O, CCN(CC)C(=O)C1CCC(C)(C(=O)O)C1(C)C (centres undefined), O=C(NCc1ccco1)c1sc2cccc(F)c2c1Cl, CC[C@H](c1ccccc1)c1cc(C(C)(C)C)cc(C(C)(C)C)c1O, COc1ccc(C(=O)N(Cc2ccc(N(C)C)cc2)C2CCS(=O)(=O)C2)cc1 (centres undefined), CC(=O)N1CCN(c2ccc(NCc3ccc(C(C)C)cc3)cc2)CC1, CCOc1ccc(N=NS(=O)(=O)O)cc1, c1ccc(CSCCc2ccncc2)cc1, COc1ccc(N2CCN(C(=O)CSc3nc4cc(OC)c(OC)cc4cc3C#N)CC2)cc1, O=c1[nH]nc(CSCc2ccccc2Cl)[nH]1, NCC(=O)[C@@H](O)[C@H](O)[C@H](O)CO, CN(C)/C=C1/Nc2ccccc2C1=O, C=CCNC(=O)C12CC3CC(C1)CC(C(=O)NCC=C)(C3)C2, COCCn1c(=O)c(-c2cccc(F)c2)nc2cncnc21, CCC1CCCCN1C(=O)Nc1cccc(NC(=O)N2CCCCC2CC)c1 (centres undefined), N#CC1=C(N)Oc2n[nH]c(CSc3ccccc3)c2C12C(=O)Nc1ccccc12 (centres undefined), CN1CCN(C(=O)c2ccc(NS(=O)(=O)c3ccccc3)cc2)CC1, CC1CN(C2CCN(C(=O)COc3ccccc3)CC2)CC(C)O1 (centres undefined), O=C(O)C1CC=C(Cl)CC1C(=O)NCc1ccccc1 (centres undefined), Cc1ccc(C(c2nnnn2CS(=O)(=O)c2ccc(C)cc2)N2CCC(C(N)=O)CC2)cc1 (centres undefined)
